± gives the standard deviation of the averaged measurements.

This test deals with K562. Kind of test: relative cell viability (ATPlite) vs untreated control, with imatinib (fraction); higher = less toxic. To be noted: 1 µM; 72 h; imatinib 0.125 µM. (Cellular ATP, detected with luciferase, serves as a proxy for viable cell number.)
`N#CCCc1ccc2c(c1)-c1[nH]c3ccc([N+](=O)[O-])cc3c1CC(=O)N2` [Alsterpaullone, 2-Cyanoethyl] showed a relative cell viability of 0.153 ± 0.036.

For `Cc1nc(-c2ccccc2)c(-c2ccncc2)o1`, the relative cell viability was determined as 0.649 ± 0.16.

`CCOC(=O)c1c(C)[nH]c(/C=C2\C(=O)Nc3ccccc32)c1C` [VEGF Receptor 2 Kinase Inhibitor I] yielded a relative cell viability of 0.845 ± 0.075.

In the case of `COc1cc2ncn(-c3cc(OCc4ccccc4S(C)(=O)=O)c(C#N)s3)c2cc1OC` [IKK-3 Inhibitor IX], the relative cell viability was 0.764 ± 0.036.

Take `CN(C)CCCn1cc(C2=C(c3c[nH]c4ccccc34)C(=O)NC2=O)c2ccccc21` [Bisindolylmaleimide I]: the relative cell viability was found to be 0.137 ± 0.042.

On to `O=C1Nc2ccc(Br)cc2/C1=C/c1cc2c([nH]1)CCCC2` [VEGF Receptor 2 Kinase Inhibitor II], for which the relative cell viability was 0.782 ± 0.054.

As for `CC[C@H](CO)Nc1nc(NCc2ccc(-c3ccccn3)cc2)c2ncn(C(C)C)c2n1` [CR8, (R)-Isomer], the relative cell viability came out at 0.0846 ± 0.015.

Regarding `CC(C)[C@H](CO)Nc1nc(Nc2cccc(Cl)c2)c2ncn(C(C)C)c2n1` [Purvalanol A], the relative cell viability came out at 0.75 ± 0.072.

As to `CCCCCCOC(=O)[C@]1(O)C[C@@H]2O[C@@]1(C)n1c3ccccc3c3c4c(c5c6ccccc6n2c5c31)C(=O)NC4`, the relative cell viability was determined as 0.764 ± 0.02.

With `c1cc(-c2cnn3cc(-c4ccc(OCCN5CCCCC5)cc4)cnc23)ccn1` [AMPK Inhibitor, Compound C], the relative cell viability came to 0.834 ± 0.051.

The molecule `c1ccc(-c2n[nH]c3c2oc2ccccc23)cc1` gave a relative cell viability of 0.732 ± 0.04.

As for `CCCCn1c2ccc(O)cc2c2c3c(c(-c4ccccc4Cl)cc21)C(=O)NC3=O` [Wee1 Inhibitor II], the relative cell viability was determined as 0.748 ± 0.1.

In turn, `CC(C)[C@H](CO)Nc1nc(Nc2cc(N)cc(Cl)c2)c2ncn(C(C)C)c2n1` [Aminopurvalanol A] had a relative cell viability of 0.796 ± 0.025.

Take `O=c1[nH][nH]c2nnc(-c3c(-c4ccccc4)nn4ccccc34)cc12` [ERK Inhibitor II, Negative control]: the relative cell viability turned out to be 0.758 ± 0.019.

`CN[C@@H]1C[C@H]2O[C@@](C)([C@@H]1OC)n1c3ccccc3c3c4c(c5c6ccccc6n2c5c31)C(=O)N[C@H]4O` came in with a relative cell viability of 0.14 ± 0.026.

`Nc1n[nH]c(N)c1N=Nc1ccc(O)cc1` [Cdk9 Inhibitor II] showed a relative cell viability of 0.765 ± 0.035.

Consider `CCCCc1c(-c2ccc(O)cc2)[nH]c2nccnc12` [Aloisine A, RP107], for which the relative cell viability worked out at 0.77 ± 0.032.

These data come from the supplement of paper PMC4100887.
